According to PubChem BioAssay (EPA / NIEHS):
“And” between values parts separate entries of the source, which are not always exact repeats. Equal entries are not always repeated. Inconclusive results are not listed. Where a structure was tested more than once in an assay, its records may differ in their call. The source made the active and inactive calls. How the source made its calls, unless noted: active means hit-call score of the fitted dose curve at least 0.9, where 1 is the maximum; inactive means score below 0.9.

Tests used:
[1] = read-out: Interleukin-1 alpha (IL1a), IL1A (gene 3552); assay: BSK_IMphg_IL1a: BioMAP Diversity Plus: IMphg Assay for Interleukin-1 alpha (IL1a) Biomarker Activity (AID 2284290); conditions: primary human endothelial cells with macrophages
Method in brief: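 Human venular endothelial cells co-cultured with macrophages, IMphg system. IL-1α is measured by ELISA 24 h after dosing and fitted in the positive direction against DMSO. Cytotoxicity is assessed by SRB staining of parallel cultures.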

[2] = BSK_IMphg_SRB: Viability Assessment in the BioMAP Diversity Plus: IMphg Assay (AID 2284292); conditions: primary human endothelial cells with macrophages;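 further: measured one day after compound addition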
Method in brief: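 Human venular endothelial cells with macrophages, 24 h after chemical dosing; total protein by 0.1% SRB staining after 10% TCA fixation, read at 560 nm. Positive-direction fitting versus DMSO baseline.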

[3] = read-out: Interleukin-10 (IL10), IL10 (gene 3586); assay: BSK_IMphg_IL10: BioMAP Diversity Plus: IMphg Assay for Interleukin-10 (IL10) Biomarker Activity (AID 2284294); conditions: primary human endothelial cells with macrophages
Method in brief: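 Human venular endothelial cells cocultured with macrophages, dosed 24 h; IL-10 measured by ELISA, activity relative to DMSO. Cytotoxicity assessed in parallel cultures by sulforhodamine B total-protein staining.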

[4] = BSK_IMphg_SRB.Mphg: Macrophage Viability Assessment in the BioMAP Diversity Plus: IMphg Assay (AID 2284295); conditions: primary human endothelial cells with macrophages
Method in brief: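 Venular endothelial cells co-cultured with macrophages, read 24 h after dosing. Total protein measured by 0.1% SRB staining after 10% TCA fixation, absorbance at 560 nm. Fitted in positive direction against DMSO baseline.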

[5] = read-out: Thrombomodulin, THBD (gene 7056); assay: BSK_LPS_Thrombomodulin: BioMAP Diversity Plus: LPS Assay for Thrombomodulin Biomarker Activity (AID 2284296); conditions: primary human HUVEC with PBMC
Method in brief: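 Human umbilical vein endothelial cells co-cultured with PBMC and stimulated with LPS; cell-surface thrombomodulin measured by ELISA 24 hours after compound. Gain or loss versus DMSO; cytotoxicity checked by SRB staining in parallel cultures.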

[6] = CCTE_Mundy_HCI_iCellGluta_NOG_NeuriteLength: CCTE's Neurite Outgrowth Assay in iCellGluta cells for Neurite Length, Mundy Lab (AID 2284318; active means hit-call score of the fitted dose curve at least 0.9, where 1 is the maximum)
Method in brief: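 Automated high-content imaging of betaIII-tubulin (Alexa Fluor-488) and Hoechst-stained cells gave neurite length, normalized to the DMSO baseline.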

[7] = CCTE_Mundy_HCI_iCellGluta_NOG_NeuronCount: CCTE's Neurite Outgrowth Assay in iCellGluta cells for Neuron Count, Mundy Lab (AID 2284340; active means hit-call score of the fitted dose curve at least 0.9, where 1 is the maximum;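 further: cells fixed about 48 h after compound addition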)
Method in brief: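 Neuron count read by automated high-content imaging of Hoechst 33342 and betaIII-tubulin/Alexa Fluor-488 labelling in human iPSC glutamatergic neurons. Activity fitted relative to DMSO.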

[8] = CCTE_Mundy_HCI_iCellGluta_NOG_NeuriteCount: CCTE's Neurite Outgrowth Assay in iCellGluta cells for Neurite Count, Mundy Lab (AID 2284342; active means hit-call score of the fitted dose curve at least 0.9, where 1 is the maximum;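 further: chemical exposure about 48 hours starting 2 hours after plating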)
[9] = Tanguay_ZF_120hpf_MO24: Oregon State University Tanguay Lab 24 Hour Post-fertilization zebrafish Assay for Mortality (AID 2284389)
Method in brief: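 Dechorionated wild-type zebrafish embryos, 1 per well, statically exposed from 6 hpf at 28C, 0.64% DMSO final. Mortality scored as binary present/absent at 24 hpf by brightfield microscopy, relative to DMSO.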

[10] = Tanguay_ZF_120hpf_MORT: Oregon State University Tanguay Lab 120 Hour Post-fertilization zebrafish Assay for Mortality (AID 2284399)
Method in brief: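 Dechorionated wild-type Tropical 5D zebrafish embryos, one per well from 6 hpf, static exposure to 120 hpf at 28C in sealed dark plates, 0.64% DMSO final. Mortality scored as binary by brightfield at 24 and 120 hpf.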

[11] = Tanguay_ZF_120hpf_BRN: Oregon State University Tanguay Lab 120 Hour Post-fertilization zebrafish Assay for Brain Region Malformation (AID 2284402)
Method in brief: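 Dechorionated wild-type Tropical 5D zebrafish embryos exposed statically from 6 to 120 hpf at 28C, one per well, 0.64% DMSO final. Brain malformation scored at 120 hpf by brightfield as present/absent; dead embryos not scored.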

IYD (gene 389434) = assay: CCTE_GLTED_hIYD: CCTE's human Iodotyrosine Deiodinase (xIYD) Inhibition Assay, Great Lakes Toxicology and Ecology Division (GLTED) Lab (AID 2284317; active means hit-call score of the fitted dose curve at least 0.9, where 1 is the maximum;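 further: cell-free human IYD enzyme made in baculovirus insect cells; iodide freed from monoiodotyrosine measured by cerium arsenite color change at 420 nm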)
Method in brief: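 Human IYD expressed in a baculovirus-insect cell system was incubated 3 h with monoiodotyrosine and test chemical. Released iodide, separated on Dowex columns, was quantified by the Sandell-Kolthoff reaction at 420 nm; plates were normalized to MNT and DMSO/NaOH controls.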

TTR (gene 7276) = assay: CCTE_GLTED_hTTR_0.5uM: CCTE's human Transthyretin (hTTR) Inhibition Assay, with 0.5uM TTR, Great Lakes Toxicology and Ecology Division (GLTED) Lab (AID 2284320)
Method in brief: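 Cell-free displacement assay in which human TTR at 0.5 uM was incubated with test chemical for 2 h. Displacement of the ANSA probe was read by fluorescence at 380 nm excitation/475 nm emission. Loss of signal was fitted in the positive direction versus DMSO.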

[12] = read-out: Macrophage colony-stimulating factor (MCSF), CSF1 (gene 1435); assay: BSK_IMphg_MCSF: BioMAP Diversity Plus: IMphg Assay for Macrophage colony-stimulating factor (MCSF) Biomarker Activity (AID 2284293); conditions: primary human endothelial cells with macrophages
Method in brief: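 Co-culture of human venular endothelial cells and macrophages, 24 hours of chemical exposure. M-CSF quantified by ELISA, with parallel SRB total-protein staining for cytotoxicity; activity fitted relative to DMSO.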

CD69, CD69 (gene 969) = assay: BSK_LPS_CD69: BioMAP Diversity Plus: LPS Assay for CD69 Biomarker Activity (AID 2284303); conditions: primary human HUVEC with PBMC
Method in brief: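 Human umbilical vein endothelial cells co-cultured with PBMC under LPS stimulation, chemical exposure 24 h; cell-surface CD69 measured by ELISA and fitted in the positive direction versus DMSO.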

SERPINA7 (gene 6906) = assay: CCTE_GLTED_hTBG: CCTE's human Thyroxine-binding Globulin (TBG) Inhibition Assay, Great Lakes Toxicology and Ecology Division (GLTED) Lab (AID 2284343; active means hit-call score of the fitted dose curve at least 0.9, where 1 is the maximum;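 further: active chemicals lower fluorescence versus DMSO baseline by displacing probe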)
Method in brief: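 Cell-free binding assay in which human TBG is incubated with test chemical for 2 hours and displacement of the fluorescent probe ANSA is read at 380 nm excitation/475 nm emission. Activity is fitted against DMSO as the negative control.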

[13] = CCTE_Deisenroth_5AR_NBTE_donor: CCTE's 5alpha-reductase NanoBRET Target Engagement Assay […], Deisenroth Lab (AID 2284319); conditions: actives raise or lower the signal
Method in brief: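 HEK293T cells were reverse transfected with an SRD5A2-NanoLuc vector for 20 h, exposed to test chemical (8 points, 10 nM - 29.9 uM) for 3 h, then testosterone tracer for 2 h more. Donor luminescence (460 nm) was read; bidirectional fit versus DMSO.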

[14] = CCTE_Deisenroth_5AR_NBTE_acceptor: CCTE's 5alpha-reductase NanoBRET Target Engagement Assay - Autofluorescence Screen, Deisenroth Lab (AID 2284321); conditions: actives raise or lower the signal;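 further: compound fluorescence in the acceptor channel under 460 nm excitation flags autofluorescence artifacts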
Method in brief: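 Acceptor-channel fluorescence flags artifacts, with excitation fixed at 460 nm. Nominal 100 uM chemical samples were read in triplicate runs, and signal changes were fitted in both directions relative to DMSO.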

SRD5A2 (gene 6716) = assay: CCTE_Deisenroth_5AR_NBTE_ratio: CCTE's 5alpha-reductase NanoBRET Target Engagement Assay - Ratio, Deisenroth Lab (AID 2284322); conditions: actives raise or lower the signal
Method in brief: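 Reverse-transfect HEK293T with pNLF1-C-SRD5A2, express 20 h. Pre-incubate cells with chemical 3 h (8-point series, 10 nM - 29.9 uM, duplicate). Add testosterone tracer, 2 h more. Add substrate/inhibitor, read donor and acceptor emission.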

Measured: AC50

NC(O)(C(F)(F)F)C(F)(F)F
not listed: IYD (gene 389434) | TTR (gene 7276) | [12] | CD69, CD69 (gene 969) | SERPINA7 (gene 6906) | [13] | [14] | SRD5A2 (gene 6716)
inactive: all other assays above

O=S(=O)(Cl)C(F)(F)C(F)(F)C(F)(F)C(F)(F)C(F)(F)C(F)(F)C(F)(F)C(F)(F)F
inactive: [1] | [2] | [3] | [5] | [9] | [10] | [11]
active: [3] 54.1 µM | IYD (gene 389434) 100 µM | TTR (gene 7276) 0.234 µM

CCN(CCO)S(=O)(=O)C(F)(F)C(F)(F)C(F)(F)C(F)(F)C(F)(F)C(F)(F)C(F)(F)C(F)(F)F
active: [2] 30 µM | [5] 16.6 µM and 13.5 µM
inactive: [1] | [12] | [3] | [6] | [7] | [8] | [9] | [10] | [11]

OCCCCC(F)(F)C(F)(F)C(F)(F)C(F)(F)F
not listed: IYD (gene 389434) | TTR (gene 7276) | [12] | SERPINA7 (gene 6906) | [13] | [14] | SRD5A2 (gene 6716)
inactive: all other assays above

CCOC(=O)CC(=O)C(F)(F)C(F)(F)F
inactive: [1] | [2] | [3] | [5] | CD69, CD69 (gene 969) | [9] | [10] | [11]
active: TTR (gene 7276) 49.8 µM

O=S(=O)(O)CCC(F)(F)C(F)(F)C(F)(F)C(F)(F)F
inactive: [1] | [2] | [12] | [3] | [5] | CD69, CD69 (gene 969) | [9] | [10] | [11]
active: TTR (gene 7276) 2.1 µM

CCc1cc(Cc2cc(CC)c(N)c(CC)c2)cc(CC)c1N
active: SERPINA7 (gene 6906) 8.5 µM

CC(C)Nc1ccc(NC(C)C)c2c1C(=O)c1ccccc1C2=O
active: SRD5A2 (gene 6716) 3.06 µM
inactive: [13] | [14]

CCC(Cc1c(I)cc(I)c(N)c1I)C(=O)O (stereo not drawn)
active: SERPINA7 (gene 6906) 43.1 µM

OCC(F)(F)C(F)(F)C(F)(F)C(F)(F)C(F)(F)C(F)(F)C(F)(F)C(F)(F)CO
inactive: [5] | [11]
active: [1] 47.6 µM and 50.3 µM | [2] 52.9 µM and 54 µM | [3] 21.5 µM and 42.7 µM | TTR (gene 7276) 2.78 µM | [9] 72.8 µM | [10] 19.6 µM

CCCCCCCCCCCCCC[P+](CCCC)(CCCC)CCCC
active: IYD (gene 389434) 97.6 µM | [13] 13.1 µM | SRD5A2 (gene 6716) 22.9 µM

CCCCCCCCCCCCC[N+](C)(C)Cc1ccccc1
active: IYD (gene 389434) 70.8 µM | [13] 18.2 µM | [14] 17.2 µM | SRD5A2 (gene 6716) 68.9 µM

CCN=c1cc2oc3cc(NCC)c(C)cc3c(-c3ccccc3C(=O)OCC)c-2cc1C
active: [13] 10 µM | [14] 0.603 µM | SRD5A2 (gene 6716) 6.06 µM

C=CC(=O)OCCC(F)(F)C(F)(F)C(F)(F)C(F)(F)F
inactive: [1] | [2] | [3] | [5] | TTR (gene 7276) | [9] | [10] | [11]

C=C(C)C(=O)OCC(F)(F)C(F)(F)C(F)(F)C(F)F
active: TTR (gene 7276) 19 µM
inactive: [1] | [2] | [3] | [5]

CCCCCCCC/C=C\CCCCCCCC(=O)OCC(O)CO (stereo not drawn)
active: IYD (gene 389434) 68.1 µM

NC(=O)C(F)(F)C(F)(F)C(F)(F)C(F)F
active: TTR (gene 7276) 45.2 µM
inactive: [1] | [2] | [3] | [5] | [9] | [10] | [11]
